High-throughput results as filed in PubChem BioAssay.
Most compounds without a hit are left out; they make up all but 18% or so of the library.
TDP1 cell CPT – growth inhibition of DT40 Tdp1-/-;hTDP1 cells with camptothecin (screen for TDP1 inhibitors); chicken DT40 Tdp1-/-;hTDP1 cells + 20 nM CPT, ATP luminescence, 48 h; Potency, µM (series often up to 46.2 µM), for the others: at the highest dose activity change, negative = growth inhibition, usual class: inhibitors; 420,000 tested, 12% active; AID 686979; note: potency is the fitted concentration of half-maximal effect; nearly all actives have a fitted effect of over 55% in size
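Chicken DT40 Tdp1-/- cells stably complemented with human TDP1 were seeded at 400 cells/well in medium containing 20 nM camptothecin, exposed to pin-transferred compounds, and grown at 37 °C for at least 48 hr. Viability was read as ATP luminescence.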
TDP1 inh – TDP1 (human) enzyme inhibition. Q9NUW8. 350,000 tested, 0.28% active. Potency, µM (doses to about 130 µM), for inactives: at the highest dose activity change, negative = inhibition, actives largely listed as inhibitors. recombinant TDP1, AlphaScreen DNA substrate cleavage; note: potency is the fitted concentration of half-maximal effect; nearly all actives have a fitted effect of over 40% in size
Target sequence (Q9NUW8 whole entry, looked up): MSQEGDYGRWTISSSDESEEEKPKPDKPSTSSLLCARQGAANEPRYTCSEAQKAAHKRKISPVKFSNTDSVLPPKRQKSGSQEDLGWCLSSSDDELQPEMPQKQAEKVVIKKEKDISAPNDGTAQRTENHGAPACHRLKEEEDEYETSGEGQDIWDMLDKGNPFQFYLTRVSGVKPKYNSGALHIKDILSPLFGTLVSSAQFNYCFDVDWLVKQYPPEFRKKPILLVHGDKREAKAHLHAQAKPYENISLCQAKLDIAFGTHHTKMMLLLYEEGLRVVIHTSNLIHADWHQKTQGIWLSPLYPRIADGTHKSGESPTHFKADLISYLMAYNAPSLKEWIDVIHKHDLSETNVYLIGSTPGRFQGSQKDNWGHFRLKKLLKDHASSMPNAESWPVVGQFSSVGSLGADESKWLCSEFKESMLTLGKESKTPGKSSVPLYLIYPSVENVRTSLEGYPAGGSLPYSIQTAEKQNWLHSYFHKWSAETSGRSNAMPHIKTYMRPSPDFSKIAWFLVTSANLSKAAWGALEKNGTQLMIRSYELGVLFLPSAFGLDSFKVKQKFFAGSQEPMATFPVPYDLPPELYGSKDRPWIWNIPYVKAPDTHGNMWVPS
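Tdp1 1 nM final; 15 min RT w/ cpd; substrate 15 nM, 5 min; beads 10 ug/ml, 10 min; AlphaScreen read. Neg ctrl: no enzyme.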
CtBP-E1A blk – blocks the CtBP interaction with E1A; 340,000 tested, 0.49% active; AID 651724; AlphaScreen GST-E1A/His-CtBP binding, 1536-well; stronger effect = lower value; activity change, % (no concentration beside the values); in the data active = activity change below about -65%; inconclusive = mostly about -30% to -63%
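Steps: dispense buffer (Tris pH 8.0, NaCl 300 mM, TCEP 1 mM, BSA, Tween 20); add 5X protein mix (GST-E1A, His-CtBP, 125 nM each); pin 23 nL compound; 2 h at 37 °C, dark; add 5X beads (50 ug/mL); 1 h; read.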
IL1B secr inh – inhibitors of inflammasome signaling (IL-1 beta secretion); THP-1 LPS/ATP IL-1B secretion, AlphaLISA, 16 h; stronger effect = lower value; activity change, % at 57.5 µM; 360,000 tested, 4.7% active; AID 743279; in the data active = activity change below about -50%; inconclusive = mostly about -30% to -49%
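THP-1 cells pretreated 1 hr with compounds (up to 57.5 uM final), then stimulated with LPS (250 ng/mL final) plus ATP (1.25 mM final); secreted IL-1B measured by AlphaLISA after 16 hr, decreased signal indicating inhibition.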
Six1-Eya2 inh – Six1/Eya2 interaction inhibition. 360,000 tested, 0.56% active. AlphaScreen GST-Six1/His-Eya2 binding, biochemical; stronger effect = lower value. Q15475+O00167. AID 651725. activity change, % (no concentration beside the values); in the data active = activity change below about -65%; inconclusive = mostly about -30% to -63%
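AlphaScreen with GST-Six1 and His-Eya2 (5X mix: 250 nM and 500 nM), glutathione donor and nickel acceptor beads; buffer 50 mM Tris pH 8.0, 300 mM NaCl, 1 mM TCEP; 1 h at 37 C in the dark.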
DT40 TDP1 no CPT – qHTS for Inhibitors of human tyrosyl-DNA phosphodiesterase 1 (TDP1): qHTS in cells in absence of CPT; AID 686978, 2013; 420,000 tested, 15% active; DT40 Tdp1-/- hTDP1 cells, no CPT, ATP luminescence, 48 h; Potency, µM (titrated, usually from 46.2 µM), inactives show at the highest dose activity change, negative = growth inhibition, most hits filed as inhibitors; note: potency is the fitted concentration of half-maximal effect; nearly all actives have a fitted effect of over 55% in size
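Luminescent ATP content (CellTiter-Glo) served as the growth readout. Knockout chicken DT40 cells expressing human TDP1 were exposed to compounds without camptothecin for a minimum 48 hr at 37 °C.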
Starred values were filed as active, the others as inactive; ? = inconclusive; · = no result given; [ ] = another dose, or the depositor's remark. Unless noted, calls come from the whole dose curve; as a rule, active = well fitted curve in the direction sought with a large enough effect; inconclusive = small, poorly fitted or top-dose-only effect, or another doubt; inactive = no such curve, though single readings can be large; an effect the other way counts as inactive or inconclusive. % is set by controls: 0 for no effect and ±100 for the full control effect.

SMILES	TDP1 cell CPT	TDP1 inh	CtBP-E1A blk	IL1B secr inh	Six1-Eya2 inh	DT40 TDP1 no CPT
COc1cc(OC)c(OC)cc1/C=C1/Cc2ccccc2C1=O	-21.5%	·	·	-6.8	16.1	-29.5%
COc1cc2c(cc1OC)-c1cc3nc4ccccc4nc3n1C(C)(C)C2	11.9µM*	13.1%	·	·	·	8.41µM*
O=C(Nc1cccc(S(=O)(=O)NC2=NCCCCC2)c1)c1cc(-c2ccccc2Cl)nc2ccccc12	?	2.7%	2.3	-11.1	0.2	?
CC(NC(=O)Oc1cccc2ccccc12)c1ccccc1 (stereo not given)	?	·	7.0	19.7	-7.3	25.9µM*
COc1ccc(C(=O)Nc2ccc(N3CCN(C)CC3)cc2)cc1[N+](=O)[O-]	2.2%	0.0%	3.7	-6.9	1.8	-1.2%
CC(=O)c1c(C)[nH]c(C(=O)COC(=O)C2CC2)c1C	-5.7%	0.0%	3.9	-3.4	2.5	5.1%
COc1cc2c(C(=O)N3CCN(c4cccc(C(F)(F)F)c4)CC3)cn(CC(C)C)c(=O)c2cc1OC	16.4µM*	0.9%	·	·	·	18.4µM*
CCN(CC)CCN(C(=O)c1ccc2ccccc2c1)c1nc2ccc(F)cc2s1	-27.2%	10.2%	1.1	17.2	-1.4	-3.7%
CCN1CCN(c2nnc(-n3cccc3C(=O)Nc3cccc(OC)c3)s2)CC1	-24.7%	0.0%	·	·	·	?
COc1cc(CNC(=O)c2cnc3c(-c4cccc(C)c4)c(C)nn3c2C)cc(OC)c1OC	11.6µM*	4.5%	·	·	·	16.4µM*
CCc1ccccc1NC(=O)CN(c1ccccc1OC)S(=O)(=O)c1ccc(C)cc1	?	·	·	·	·	18.4µM*
Clc1cccc(-c2nc3nc4ccccc4nc3n2Cc2ccccc2)c1	?	6.8%	18.6	-11.0	-0.4	?
Cc1ccc2c(c1)ncc[n+]2CC(=O)c1ccc(F)cc1	10µM*	·	·	·	·	10µM*
Cc1c(CCNC(=O)Cc2ccc(F)cc2)sc2nc(-c3ccc(F)cc3)nn12	?	-2.6%	·	·	·	?
Cc1ccc(Cn2c(/C=C/c3ccco3)nc3ccccc32)cc1	?	-2.6%	2.6	-104.8*	3.7	14.6µM*
Cc1n[nH]c(C)c1CCOc1ccc(C(C)C)cc1	?	3.1%	-6.6	23.4	0.3	?
COc1ccc(C)cc1S(=O)(=O)NCC(c1ccco1)N1CCc2ccccc2C1 (stereo not given)	29.1µM*	·	-1.6	-9.9	-9.6	?
Cc1cccc(Nc2ccc(S(=O)(=O)N3CCOCC3)cc2[N+](=O)[O-])c1	?	8.6%	?	-24.0	?	-24.8%
COc1ccc(S(=O)(=O)N2CC3CCCN3c3ccc(C(F)(F)F)cc32)cc1 (stereo not given)	25.9µM*	-1.0%	-12.9	?	-0.6	?
CN(CCCC[C@H](CNCc1ccc(-c2ccccc2)cc1)N1C[C@H](c2ccccc2)N(CCc2ccc(Cl)c(Cl)c2)C(=O)C1=O)Cc1ccc(-c2ccccc2)cc1	·	4.7%	·	·	·	·
Cc1noc(NS(=O)(=O)c2cccc3c(N(C)C)cccc23)c1C	-0.4%	-4.0%[56.1 µM]	·	·	·	-9.8%
O=C(CSc1ccc(-c2ccccn2)nn1)Nc1nccs1	-26.6%	7.5%	?	15.3	?	-17.8%
CC(C)(C)c1ccc(OCCC(=O)Nc2cccc(S(=O)(=O)NC3=NCCCCC3)c2)cc1	23.1µM*	-0.1%	2.3	-29.2	-10.4	23.1µM*
Cc1cccc(N(C(=O)c2snc(C(N)=O)c2N)C(C(=O)NCc2ccccc2)c2ccncc2)c1 (stereo not given)	-0.1%	0.7%	0.3	-6.9	10.6	?
CCOC(=O)c1c(C)nc2ccc(Cl)cc2c1-c1ccccc1	-19.6%	-7.7%	5.2	-5.6	8.5	?
SMILES	TDP1 cell CPT	TDP1 inh	CtBP-E1A blk	IL1B secr inh	Six1-Eya2 inh	DT40 TDP1 no CPT
Cc1ccc(Cl)cc1N1CCN(S(=O)(=O)c2ccc3c(c2)CC(C)N3C(=O)C2CCC2)CC1 (stereo not given)	-25.9%	6.2%	·	·	·	?
Oc1cccc(C(O)CNCc2ccc(OCc3ccc(Cl)cc3Cl)cc2)c1 (stereo not given)	?	5.5%	-9.2	-90.6*	-4.5	14.6µM*
COc1cc(/C=C/C(=O)N2CCN(CC(O)COc3ccccc3)CC2)cc(OC)c1OC (stereo not given)	?	4.0%	-1.1	-5.8	0.3	20.6µM*
CSc1ccc(/C=N/N2CCN(C)CC2)cc1	17.9%	5.9%	-21.4	-0.9	-6.7	-0.3%
COc1ccc(/C(C)=N/NC(=O)c2ccc(CSc3cccc4cccnc34)cc2)cc1OC	?	4.1%	-20.9	-16.1	-16.3	15.8µM*
C=CCc1ccccc1OCC(O)CN1CCOCC1 (stereo not given)	-8.2%	·	24.2	-14.1	28.7	-22.3%
O=C(NCC1CCCCC1)c1ccc2sc([C@H]3C[C@H](O)[C@@H](CO)O3)nc2c1	-22.1%	·	-3.9	38.8	-3.2	?
COc1ccccc1N1CCN(C(=O)CCn2cnc3onc(-c4ccc(F)cc4)c3c2=O)CC1	?	3.2%	·	·	·	20.6µM*
COc1cccc(C(=O)N2CCN(CCc3ccncc3)CC2)c1	-20.6%	5.7%	·	·	·	-6.1%
CNc1nc2ccccc2n1N	-13.7%	-2.7%	0.0	3.6	1.8	-16.4%
O=C(Nc1cccc(C(F)(F)F)c1)c1ccc2nc(-c3ccco3)c(-c3ccco3)nc2c1	20.6µM*	-4.9%	?	-1.0	-76.8*	?
Cn1cc(C(c2ccccn2)c2cn(C)c3ccccc23)c2ccccc21	?	9.8%	?	0.0	?	?
OCC1(Cc2ccccc2)CCN(C2CCN(c3ccc(F)c(F)c3)CC2)CC1	-28.8%	5.6%	3.4	-117.7*	-2.0	11.6µM*
CCCCOc1ccc(C(=O)OCC(=O)Nc2cc(C)c(C)cc2[N+](=O)[O-])cc1	-15.4%	0.6%	·	-10.8	9.2	-12.2%
